Results filed as inconclusive are left out. Active and inactive are the calls of the source. How the source made its calls, unless noted: active means hit-call score of the fitted dose curve at least 0.9, where 1 is the maximum; inconclusive means response in the unintended direction; inactive means score below 0.9.
What was measured:
[1] = read-out: xenobiotic metabolism (CYP1A2), CYP1A2 (gene 1544); test: CLD_CYP1A2_24hr: CellzDirect (CLD) Gene Expression Assay for xenobiotic metabolism (CYP1A2) at 24 hours (AID 2283683)
Method in brief: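 CYP1A2 mRNA induction measured by quantitative nuclease protection (chemiluminescent) in human primary hepatocytes 24 h after multi-concentration chemical dosing with daily fresh solutions. DMSO (0.2%) baseline; positive-direction fitting; morphology-based cytotoxicity noted.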

[2] = read-out: Cytochrome P450 2C9 (Homo sapiens) (UniProt P11712); test: CLD_CYP2C9_24hr: CellzDirect (CLD) Gene Expression Assay for xenobiotic metabolism (CYP2C9) at 24 hours (AID 2283688)
Method in brief: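 Induction of CYP2C9 mRNA was quantified by quantitative nuclease protection assay (chemiluminescence), gain of signal versus 0.2% DMSO vehicle, 24 h after dosing. Human primary hepatocytes (two donors) received fresh chemical daily at multiple concentrations; morphology-based cytotoxicity flagged yes/no.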

[3] = read-out: alkyl and aryl transferase (GSTA2), GSTA2 (gene 2939); test: CLD_GSTA2_24hr: CellzDirect (CLD) Gene Expression Assay for alkyl and aryl transferase (GSTA2) at 24 hours (AID 2283693)
Method in brief: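 GSTA2 transcript levels were quantified by quantitative nuclease protection assay in primary human hepatocytes 24 h after daily dosing with fresh solutions at multiple concentrations; 0.2% DMSO vehicle as baseline, cytotoxicity flagged morphologically.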

[4] = read-out: glucuronosyltransferase (UGT1A1), UGT1A1 (gene 54658); test: CLD_UGT1A1_24hr: CellzDirect (CLD) Gene Expression Assay for glucuronosyltransferase (UGT1A1) at 24 hours (AID 2283696)
Method in brief: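 UGT1A1 transcript induction was measured by quantitative nuclease protection assay (chemiluminescence) in human hepatocyte cultures 24 h after daily fresh dosing, with 0.2% DMSO as vehicle and baseline.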

[5] = read-out: Cytochrome P450 2B6 (Homo sapiens) (UniProt P20813); test: CLD_CYP2B6_48hr: CellzDirect (CLD) Gene Expression Assay for xenobiotic metabolism (CYP2B6) at 48 hours (AID 2283699);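 further: actives raise transcript level above DMSO so potency reflects induction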
Method in brief: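 CYP2B6 transcript induction, read by quantitative nuclease protection (S1 digestion, chemiluminescent detection) 48 h after dosing, is fitted upward against 0.2% DMSO. Cultured human liver primary cells, two donor preparations, received fresh chemical daily over multiple concentrations.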

[6] = read-out: xenobiotic metabolism (CYP1A2), CYP1A2 (gene 1544); test: CLD_CYP1A2_48hr: CellzDirect (CLD) Gene Expression Assay for xenobiotic metabolism (CYP1A2) at 48 hours (AID 2283703)
Method in brief: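 Cytotoxicity was flagged yes/no from morphology, while CYP1A2 transcript induction was detected by qNPA chemiluminescence after a 48-hour exposure. Human primary hepatocyte cultures from separate donors received fresh dosing solutions daily over two days, with 0.2% DMSO as vehicle and baseline.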

[7] = read-out: xenobiotic metabolism (CYP1A1), CYP1A1 (gene 1543); test: CLD_CYP1A1_48hr: CellzDirect (CLD) Gene Expression Assay for xenobiotic metabolism (CYP1A1) at 48 hours (AID 2283705)
Method in brief: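 CYP1A1 transcript measured by quantitative nuclease protection (chemiluminescent) 48 h after two daily treatments of human hepatocyte cultures, versus 0.2% DMSO. Morphology-based cytotoxicity flags accompany data; two donor preparations used.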

[8] = read-out: glucuronosyltransferase (UGT1A1), UGT1A1 (gene 54658); test: CLD_UGT1A1_48hr: CellzDirect (CLD) Gene Expression Assay for glucuronosyltransferase (UGT1A1) at 48 hours (AID 2283709);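 further: actives increase expression relative to DMSO so potency refers to induction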
Method in brief: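 Quantitative nuclease protection assay (chemiluminescent) for UGT1A1 mRNA at 48 h in human hepatocyte cultures from two donors, redosed daily with fresh solutions. Induction fitted relative to 0.2% DMSO; phase-contrast morphology annotated cytotoxicity.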

[9] = read-out: HMG-CoA synthase (HMGCS2), HMGCS2 (gene 3158); test: CLD_HMGCS2_48hr: CellzDirect (CLD) Gene Expression Assay for HMG-CoA synthase (HMGCS2) at 48 hours (AID 2283711)
Method in brief: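 mRNA induction read by qNPA chemiluminescence, 48 h after dosing. Cultured primary human liver cells (two donor preparations) received fresh compound daily over two days against 0.2% DMSO vehicle; morphology-based cytotoxicity noted alongside.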

[10] = CEETOX_H295R_MTT_cell_viability: Viability Assessment in the CeeTox HT-H295R MTT Assay (AID 2283718; active means hit-call score of the fitted dose curve at least 0.9, where 1 is the maximum; inactive means score below 0.9)
Method in brief: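 Human H295R adrenal cells, prestimulated 48 h with 10 uM forskolin, were exposed 48 h to chemicals in 0.1% DMSO. Viability was measured in the same wells by MTT (0.5 mg/ml, 4 h, 37 C), absorbance 570/650 nm, as percent of controls.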

[11] = read-out: Cytochrome P450 3A4 (Homo sapiens) (UniProt P08684); test: CLD_CYP3A4_24hr: CellzDirect (CLD) Gene Expression Assay for xenobiotic metabolism (CYP3A4) at 24 hours (AID 2283689)
Method in brief: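 CYP3A4 mRNA induction read by quantitative nuclease protection (chemiluminescence) 24 hr after dosing. Cultured human hepatocytes (two donor preparations) treated daily, vehicle 0.2% DMSO; phase-contrast morphology annotates cytotoxicity.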

[12] = read-out: ABC Transporter (ABCB1), ABCB1 (gene 5243); test: CLD_ABCB1_48hr: CellzDirect (CLD) Gene Expression Assay for ABC Transporter (ABCB1) at 48 hours (AID 2283695)
Method in brief: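 ABCB1 mRNA was measured by quantitative nuclease protection assay (chemiluminescence) 48 h after dosing. Human hepatocyte cultures from two separate donors received fresh dosing solutions daily for two days, with 0.2% DMSO as vehicle. Positive-direction fit against DMSO.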

[13] = read-out: ABC Transporter (ABCB11), ABCB11 (gene 8647); test: CLD_ABCB11_48hr: CellzDirect (CLD) Gene Expression Assay for ABC Transporter (ABCB11) at 48 hours (AID 2283697)
Method in brief: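 Induction of ABCB11 mRNA relative to 0.2% DMSO, measured at 48 h by qNPA chemiluminescence. Cultured human hepatocytes (two donors) received fresh dosing solutions at several concentrations on two consecutive days.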

[14] = read-out: alkyl and aryl transferase (GSTA2), GSTA2 (gene 2939); test: CLD_GSTA2_48hr: CellzDirect (CLD) Gene Expression Assay for alkyl and aryl transferase (GSTA2) at 48 hours (AID 2283708);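 further: active means mRNA induction above DMSO vehicle baseline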
Method in brief: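 GSTA2 mRNA quantified by qNPA chemiluminescence in human primary hepatocyte lysates after 48 h of daily fresh chemical dosing. Increases fitted against 0.2% DMSO vehicle baseline; cytotoxicity from morphology annotated yes/no.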

[15] = STM_H9_CystineISnorm_perc: Stemina devTOX quickPredict H9 human embryonic stem cell (hESC)-based Assay for Cystine (CYSS) Metabolite Biomarker, Normalized (AID 2283713; active means hit-call score of the fitted dose curve at least 0.9, where 1 is the maximum; inactive means score below 0.9)
Method in brief: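 Normalized cystine level in conditioned medium from the final 24h of a 72h treatment of pluripotent H9 cells (daily media and compound renewal). Quantified by UPLC-HRMS with C13-labeled internal standard; scaled to median of 0.1% DMSO vehicle wells.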

[16] = STM_H9_OrnCyssISnorm_ratio: Stemina devTOX quickPredict H9 human embryonic stem cell (hESC)-based Assay for Ornithine (ORN):Cystine (CYSS) Ratio (AID 2283714)
Method in brief: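 UPLC-HRMS of spent media: ORN/CYSS ratio of internal-standard-normalized percentages, DMSO (0.1%) baseline. Pluripotent H9 hESCs, 72h exposure, daily re-dosing with fresh media; last 24h media collected.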

[17] = read-out: Cytochrome P450 2C9 (Homo sapiens) (UniProt P11712); test: CLD_CYP2C9_48hr: CellzDirect (CLD) Gene Expression Assay for xenobiotic metabolism (CYP2C9) at 48 hours (AID 2283701; active means hit-call score of the fitted dose curve at least 0.9, where 1 is the maximum; inactive means score below 0.9)
Method in brief: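 mRNA level measured by quantitative nuclease protection (S1 digestion, chemiluminescent detection) in lysates of human primary hepatocytes exposed 48 h with daily re-dosing. Induction fitted positively versus 0.2% DMSO; morphology-based cytotoxicity flagged yes/no.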

[18] = read-out: Glyceraldehyde-3-phosphate dehydrogenase (Homo sapiens) (UniProt P04406); test: CLD_GAPDH_48hr: CellzDirect (CLD) Gene Expression Assay for Baseline Control (Glyceraldehyde 3-phosphate dehydrogenase) at 48 hours (AID 2283706);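 further: active means higher GAPDH mRNA than DMSO vehicle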
Method in brief: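 GAPDH baseline-control readout: qNPA chemiluminescent mRNA quantitation in human liver primary cells 48 h after daily dosing on two consecutive days, vehicle 0.2% DMSO; gain of signal fitted against DMSO, cytotoxicity flagged by phase-contrast morphology.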

Measured: AC50

Glyceraldehyde-3-phosphate dehydrogenase (Homo sapiens), sequence (P04406 whole entry, looked up): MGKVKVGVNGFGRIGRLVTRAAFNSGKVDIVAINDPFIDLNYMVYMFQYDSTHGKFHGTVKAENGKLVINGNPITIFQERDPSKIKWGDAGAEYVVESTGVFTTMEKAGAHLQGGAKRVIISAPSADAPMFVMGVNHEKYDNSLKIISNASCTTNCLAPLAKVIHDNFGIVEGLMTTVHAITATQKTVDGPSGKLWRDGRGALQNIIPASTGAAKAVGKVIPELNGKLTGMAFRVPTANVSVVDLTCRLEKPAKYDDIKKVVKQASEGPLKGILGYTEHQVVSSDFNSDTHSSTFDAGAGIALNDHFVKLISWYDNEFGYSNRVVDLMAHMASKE
Cytochrome P450 3A4 (Homo sapiens), sequence (P08684 whole entry, looked up): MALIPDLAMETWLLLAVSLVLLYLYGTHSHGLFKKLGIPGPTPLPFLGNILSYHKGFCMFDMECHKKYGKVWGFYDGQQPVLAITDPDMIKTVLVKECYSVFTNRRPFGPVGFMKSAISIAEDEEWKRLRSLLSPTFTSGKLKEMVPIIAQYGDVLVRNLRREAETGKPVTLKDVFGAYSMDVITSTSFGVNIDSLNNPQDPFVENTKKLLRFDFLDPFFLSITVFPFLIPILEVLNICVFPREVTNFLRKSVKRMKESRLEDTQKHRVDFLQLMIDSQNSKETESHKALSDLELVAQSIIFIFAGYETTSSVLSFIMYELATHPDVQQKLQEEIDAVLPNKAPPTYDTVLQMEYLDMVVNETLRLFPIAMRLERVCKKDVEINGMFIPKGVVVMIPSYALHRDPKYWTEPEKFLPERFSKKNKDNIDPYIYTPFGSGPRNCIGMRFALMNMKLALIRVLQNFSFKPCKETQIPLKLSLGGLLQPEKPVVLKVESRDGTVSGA

CCCCOCCOCCOCc1cc2c(cc1CCC)OCO2
active: [1] 0.858 µM | [5] 0.83 µM | [6] 5.82 µM | [7] 12 µM | [8] 2.22 µM
inactive: [2] | [3] | [4] | [9] | [10]

O=C(Nc1ccc([N+](=O)[O-])cc1Cl)c1cc(Cl)ccc1O
active: [1] 3.97 µM | [6] 0.549 µM | [7] 3.55 µM
inactive: [2] | [11] | [3] | [12] | [13] | [14] | [8] | [15] | [16] | [10]

CCOC(=O)[C@H](C)Oc1ccc(Oc2nc3ccc(Cl)cc3o2)cc1
inactive: [1] | [2] | [4] | [13] | [17] | [7] | [18] | [14] | [8] | [9]
active: [6] 20 µM

c1ccc(Nc2ccccc2)cc1
active: [1] 6.41 µM | [5] 4.79 µM | [6] 4.82 µM
inactive: [2] | [11] | [3] | [4] | [13] | [17] | [7] | [14] | [9] | [10]

O=C(c1ccc(O)cc1O)c1ccc(O)cc1O
active: [15] 18.5 µM

CCC(O)=C1C(=O)CC(C(=O)O)CC1=O (configuration not stated)
active: [5] 0.000247 µM
inactive: [2] | [3] | [12] | [4] | [6] | [7] | [18] | [8] | [9]

Oc1ccc(C(c2ccc(O)cc2)C(Cl)(Cl)Cl)cc1
inactive: [1] | [3] | [4] | [18] | [14] | [8] | [9] | [15] | [10]

COC(=O)c1ccccc1S(=O)(=O)NC(=O)Nc1nc(OC(F)F)cc(OC(F)F)n1
active: [1] 0.233 µM | [6] 11 µM
inactive: [3] | [4] | [5] | [7] | [8] | [9]

CCN(CC)C(=O)c1cccc(C)c1
active: [5] 3.6 µM
inactive: [1] | [12] | [4] | [6] | [18] | [8]

COC(=O)c1ccc(I)cc1S(=O)(=O)NC(=O)Nc1nc(C)nc(OC)n1
active: [6] 20 µM | [7] 20 µM
inactive: [1] | [12] | [4] | [17] | [18] | [8] | [15]

CC(=O)S[C@@H]1CC2=CC(=O)CC[C@]2(C)[C@H]2CC[C@@]3(C)[C@@H](CC[C@@]34CCC(=O)O4)[C@H]12
inactive: [10]
